Test results taken from PubChem BioAssay.
Calls of active or inactive are those of the source. Unless noted, how the calls were made is not given here.

How the values were obtained:
[1] = resazurin metabolic signal in HepG2 cells – cell-based, resazurin fluorescence, 24 h, PK04 Diversity Set, profiling panel (AID 1172); conditions: HepG2 viability, higher = more signal
[2] = budding yeast growth changes without added modifier – OD600, strain BY4716, 24 h, basal condition, primary screen (AID 1173); conditions: S. cerevisiae BY4716 growth, OD600, 24 h; higher = more signal, called active from +8 up or from −8 down
[3] = viability profiling in MM1S myeloma cells – cell-based, resazurin fluorescence, basal, 24 h, PK04 Diversity Set, profiling panel (AID 1174); conditions: higher = more signal, called active from +8 up or from −8 down;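 further: MM1S multiple myeloma cell line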
[4] = target: Dihydroorotate dehydrogenase (quinone), mitochondrial (Plasmodium falciparum (isolate 3D7)) (UniProt Q08210); experiment: inhibition of P. falciparum DHODH – biochemical, C-terminal His tag, absorbance 600 nm, primary screen (AID 1175); conditions: PfDHODH enzyme, DCIP absorbance 600 nm; higher = more signal, called active from +8 up or from −8 down;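 further: recombinant parasite enzyme with a five histidine tag at its C terminus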
[5] = inhibition of PAO1 biofilm formation – strain PAO1, LB-PBS medium, absorbance 600 nm, primary screen (AID 1176); conditions: P. aeruginosa PAO1 growth/biofilm, A600, 12 h; higher = more signal
[6] = growth modulation of vineyard yeast isolate – strain RM11-1a, OD600, basal, 24 h, primary screen (AID 1177);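 further: cultures grown under basal conditions with no added stressor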; conditions: S. cerevisiae RM11-1a growth, OD600, 24 h; higher = more signal, called active from +8 up or from −8 down
[7] = growth of efflux-deficient E. coli DRC39 – strain DRC39, OD650, 24 h, E. coli filamentation inducers, primary screen (AID 1178);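 further: growth measured as culture turbidity by optical density at 650 nm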; conditions: E. coli DRC39 acrAB, higher = more signal, called active from +8 up or from −8 down
[8] = growth of efflux-deficient E. coli DRC39 – strain DRC39, OD650, 48 h, E. coli filamentation inducers, primary screen (AID 1179);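 further: screen aims at cell division blockers that make cells filament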; conditions: E. coli DRC39 delta-acrAB growth, higher = more signal, called active from +8 up or from −8 down
[9] = viability profiling in RPMI8226 myeloma cells – cell-based, resazurin fluorescence, basal, 24 h, PK04 Diversity Set, profiling panel (AID 1180); conditions: higher = more signal;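 further: RPMI8826 multiple myeloma cell line at 5000 cells per well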
[10] = target: E3 ubiquitin-protein ligase XIAP (Homo sapiens) (UniProt P98170); experiment: small molecules binding XIAP protein – biophysical, small-molecule microarray, fluorescence 635 nm, primary screen (AID 1181); conditions: higher = more signal;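 further: score merges 667 nm emission and signal to noise over triplicate slides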
[11] = test system: XIP peptide (Xip251-270) binding; experiment: XIP fragment 251-270 binding compounds – biochemical, small-molecule microarray, fluorescence 635/667 nm, 0.1 µg/mL protein, primary screen (AID 1182); conditions: fluorescent protein binding, 635 nm, higher = more signal, called active from +8 up or from −8 down
XIP peptide (Xip251-270) = experiment: compounds binding XIP fragment 251-270 – biochemical, small-molecule microarray, fluorescence 635/667 nm, 0.5 µg/mL protein, primary screen (AID 1183); conditions: fluorescence 635 nm, higher = more signal
[12] = blood-stage malaria parasite viability loss – strain 3D7, DAPI fluorescence, 100 nL, primary screen (AID 1184);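 further: parasites grown inside human red blood cells in medium with human serum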; conditions: P. falciparum 3D7 growth, 3 d, higher = more signal
[13] = target: Homeobox protein Hox-A13 (Mus musculus) (UniProt Q62424); experiment: disruptors of Hoxa13 oligonucleotide interaction – biochemical, fluorescence polarization, labeled oligonucleotide, primary screen (AID 1185); conditions: Hoxa13:DNA binding, 15 min, higher = more signal, called active from +8 up or from −8 down
Homeobox protein Hox-A13 (Mus musculus), sequence (Q62424 whole entry, looked up): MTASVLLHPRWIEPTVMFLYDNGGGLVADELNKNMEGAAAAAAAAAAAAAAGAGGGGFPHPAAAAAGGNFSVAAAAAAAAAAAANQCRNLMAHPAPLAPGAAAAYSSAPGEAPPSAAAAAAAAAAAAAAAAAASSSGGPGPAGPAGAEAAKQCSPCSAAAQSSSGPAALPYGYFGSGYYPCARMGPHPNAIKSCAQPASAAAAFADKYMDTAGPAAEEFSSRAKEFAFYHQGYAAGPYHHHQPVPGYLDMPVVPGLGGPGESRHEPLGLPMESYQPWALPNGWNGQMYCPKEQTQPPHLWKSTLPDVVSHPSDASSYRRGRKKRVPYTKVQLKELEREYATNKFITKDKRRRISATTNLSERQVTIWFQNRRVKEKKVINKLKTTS

Dihydroorotate dehydrogenase (quinone), mitochondrial (Plasmodium falciparum (isolate 3D7)), sequence (Q08210 whole entry, looked up): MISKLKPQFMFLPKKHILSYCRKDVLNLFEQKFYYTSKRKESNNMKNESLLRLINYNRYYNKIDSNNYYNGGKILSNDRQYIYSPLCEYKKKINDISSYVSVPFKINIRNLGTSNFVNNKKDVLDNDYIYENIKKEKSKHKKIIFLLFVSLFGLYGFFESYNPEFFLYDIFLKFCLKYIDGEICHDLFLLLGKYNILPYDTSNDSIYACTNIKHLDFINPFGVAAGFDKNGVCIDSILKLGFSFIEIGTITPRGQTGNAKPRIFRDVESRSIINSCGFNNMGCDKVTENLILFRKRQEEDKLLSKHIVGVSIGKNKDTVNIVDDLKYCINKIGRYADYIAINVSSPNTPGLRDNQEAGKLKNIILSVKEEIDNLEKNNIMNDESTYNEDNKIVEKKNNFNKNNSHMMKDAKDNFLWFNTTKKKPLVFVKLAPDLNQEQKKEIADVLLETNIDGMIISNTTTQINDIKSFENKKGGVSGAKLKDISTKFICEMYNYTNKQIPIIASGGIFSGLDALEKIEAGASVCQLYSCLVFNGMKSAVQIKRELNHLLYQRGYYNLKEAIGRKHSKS
E3 ubiquitin-protein ligase XIAP (Homo sapiens), sequence (P98170 whole entry, looked up, the tested form may be a part): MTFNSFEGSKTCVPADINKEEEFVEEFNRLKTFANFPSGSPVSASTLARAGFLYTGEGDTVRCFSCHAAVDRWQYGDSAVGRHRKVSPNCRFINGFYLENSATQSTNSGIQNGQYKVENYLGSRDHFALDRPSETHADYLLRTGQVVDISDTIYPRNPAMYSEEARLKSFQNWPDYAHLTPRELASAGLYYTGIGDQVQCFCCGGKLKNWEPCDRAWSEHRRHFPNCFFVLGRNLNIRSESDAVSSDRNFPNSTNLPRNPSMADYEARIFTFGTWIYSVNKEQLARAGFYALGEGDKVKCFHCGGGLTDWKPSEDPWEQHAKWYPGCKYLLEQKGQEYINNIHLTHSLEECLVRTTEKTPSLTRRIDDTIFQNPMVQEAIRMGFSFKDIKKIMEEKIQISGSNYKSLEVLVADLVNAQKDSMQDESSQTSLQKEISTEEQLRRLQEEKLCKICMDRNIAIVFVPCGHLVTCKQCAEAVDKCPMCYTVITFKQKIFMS

Structure (SMILES)	z-score [1]	z-score [2]	z-score [3]	composite z-score [4]	z-score [5]	z-score [6]	z-score [7]	z-score [8]	z-score [9]	composite z-score [10]	composite z-score [11]	composite z-score (XIP peptide (Xip251-270))	z-score [12]	z-score [13]
O=C1[C@H]2[C@H]3[C@H](O)[C@H](O)CC(=NOC[C@@H](O)COCc4ccco4)[C@H]3CC[C@H]2C(=O)N1Cc1ccccc1	1.57	-1.34 (inactive)	0.737 (inactive)	-0.336 (inactive)	0.377 (inactive)	-1.36 (inactive)	-0.194 (inactive)	-0.22 (inactive)	1.1	-0.0749	-0.227 (inactive)	0.252	0.254	-2.38 (inactive)
CCc1cc2c(nc1CC)CCN(CCC(C)=NO[C@@H](C)c1cn([C@H](CO)Cc3ccccc3)nn1)C2	-0.301	-0.841 (inactive)	-1.79 (inactive)	-1.3 (inactive)	-0.218 (inactive)	0.804 (inactive)	0.294 (inactive)	0.67 (inactive)	0.659	-0.0602	0.444 (inactive)	0.704	-1.72	-6.65 (inactive)
CCCNC(=O)OC[C@H]1O[C@H](CCON=Cc2ccc(C(=O)N3[C@H](c4ccc(C)cc4)[C@@H](C)CC[C@H]3C(=O)OC)cc2)C=C[C@@H]1Oc1ccc(OC)cc1	-0.73	1.85 (inactive)	-0.686 (inactive)	0.415 (inactive)	0.511 (inactive)	0.729 (inactive)	0.567 (inactive)	0.353 (inactive)	-0.203	0.0623	0.236 (inactive)	0.257	-2.3	-2.32 (inactive)
CC(C)(C)N1C(=O)[C@H]2[C@H]3[C@H](O)[C@H](O)CC(=NO[C@@H]4O[C@H](CO)[C@@H](O)[C@H](O)[C@H]4O)[C@H]3CC[C@H]2C1=O	-0.849	-1.3 (inactive)	-0.623 (inactive)	-0.982 (inactive)	1.15 (inactive)	0.339 (inactive)	-0.341 (inactive)	-1.45 (inactive)	-0.817	-0.142	0.0127 (inactive)	0.271	-1.62	-4.08 (inactive)
CCOC(=O)[C@H](CC(C)C)NC(=O)CCC1CC(OC(=O)NCc2ccc3c(c2)OCO3)CC2(CCCC(COC(=O)NCC(c3ccccc3)c3ccccc3)O2)O1 (some centres undefined)	0.842	0.724 (inactive)	0.56 (inactive)	0.125 (inactive)	-0.306 (inactive)	0.786 (inactive)	0.304 (inactive)	0.321 (inactive)	0.509	-0.17	0.717 (inactive)	-0.0305	-0.11	-6.66 (inactive)
CCCCC#C[C@@H]1C=C[C@H](Oc2cc(OC)c(OC)c(OC)c2)[C@@H](COC(=O)OCC)O1	-0.826	-0.535 (inactive)	-1.03 (inactive)	-1.48 (inactive)	0.806 (inactive)	0.628 (inactive)	1.02 (inactive)	0.751 (inactive)	-0.65	-0.113	0.392 (inactive)	0.355	0.421	-5.07 (inactive)
CCOC(=O)[C@H](CC(C)C)NC(=O)CCC1CC(OC(=O)NCc2cccc3ccccc23)CC2(CCCC(COC(=O)NCc3ccncc3)O2)O1 (some centres undefined)	-0.232	-0.101 (inactive)	0.192 (inactive)	0.0964 (inactive)	0.368 (inactive)	0.559 (inactive)	1.1 (inactive)	0.399 (inactive)	-0.404	-0.105	1.56 (inactive)	0.53	-0.652	-6.29 (inactive)
Cc1ccc(S(=O)(=O)N[C@H]2COC(=O)CC=C[C@@H](C)COC(=O)CC=C[C@@H]2C)cc1	-0.118	-0.603 (inactive)	0.186 (inactive)	-0.765 (inactive)	-0.319 (inactive)	0.313 (inactive)	0.0613 (inactive)	-0.0105 (inactive)	0.108	-0.239	0.172 (inactive)	0.921	0.641	-1.06 (inactive)
CCO[C@H](c1cc(OC)cc([N+](=O)[O-])c1OC)[C@H](C)C=CCC(=O)OC	-0.0508	-2.19 (inactive)	-1.43 (inactive)	-0.278 (inactive)	0.18 (inactive)	0.343 (inactive)	0.884 (inactive)	0.38 (inactive)	-0.622	0.601	-0.128 (inactive)	0.325	-0.0866	-0.64 (inactive)
CCc1cc2c(nc1CC)CCN(CCC(C)=NO[C@H](C)c1cn([C@H](CO)Cc3ccccc3)nn1)C2	-0.605	-0.0397 (inactive)	-0.376 (inactive)	1.07 (inactive)	-0.503 (inactive)	-0.0857 (inactive)	-1.4 (inactive)	-1.17 (inactive)	-0.162	0.204	0.076 (inactive)	0.284	-1.91	-5.78 (inactive)
C[C@@H]1CC[C@H]2C(=O)O[C@@H](COc3ccc(C(C)(C)C)cc3)CN2[C@@H]1c1ccc(Br)cc1	0.937	-0.752 (inactive)	0.23 (inactive)	-0.184 (inactive)	-0.291 (inactive)	-0.176 (inactive)	0.095 (inactive)	0.408 (inactive)	1.06	0.072	0.286 (inactive)	0.0087	0.093	0.347 (inactive)
